The source of these data is PubChem BioAssay (NCATS).

Inconclusive results are not listed. Active and inactive are the calls of the source. Calls come from the whole dose curve; as a rule, active = well fitted cell-killing curve with a large enough effect; inconclusive = small, poorly fitted or top-dose-only effect, or effect the other way; inactive = no such curve, though single readings can be large or run the other way.

The nature of this test: Quantitative High-Throughput drug screen in 47 multiple myeloma cell lines against the NCATS MIPE library collection: OPM2_DSMZ cell viability assay (AID 1919872). Note: nearly all actives have a fitted effect of over 30% in size. The note with it: OPM2 myeloma viability, CellTiter-Glo ATP luminescence, 48 h; series mostly up to 45.8 µM. The text has this: PI: Beverly A. Mock Ph.D.
Laboratory of Cancer Biology and Genetics,
Center for Cancer Research, National Cancer Institute,
National Institute of Health, Bethesda, Maryland
Drug resistance and disease progression are common in multiple myeloma (MM) patients, underscoring the need for new therapeutic combinations. […] We hypothesized that effective combinations would reduce MYC expression and enhance p16 activity. […] These preclinical data identify potentially useful drug combinations for evaluation in drug-resistant MM and reveal potential mechanisms of combined drug sensitivity.
Described herein is the primary MIPE qHTS used to cherrypick compounds. Validated compounds were then further tested for potential synergistic activiy.
[1] Peat TJ, Gaikwad SM, Dubois W, Gyabaah-Kessie N, Zhang S, Gorjifard S, Phyo Z, Andres M, Hughitt VK, Simpson RM, Miller MA, Girvin AT, Taylor A, Williams D, D'Antonio N, Zhang Y, Rajagopalan A, Flietner E, Wilson K, Zhang X, Shinn P, Klumpp-Thomas C, McKnight C, Itkin Z, Chen L, Kazandijian D, Zhang J, Michalowski AM, Simmons JK, Keats J, Thomas CJ, Mock BA. Drug combinations identified by high-throughput screening promote cell cycle transition and upregulate Smad pathways in myeloma. Cancer Lett. 2023 Aug 1;568:216284. doi: 10.1016/j.canlet.2023.216284. Epub 2023 Jun 24. PMID: 37356470; PMCID: PMC10408729.
SEQUENCE No. (e.g., 1, 2, 3, etc.); […] (e.g., Cells, Incubation, Reagent, etc.); VALUE and DESCRIPTION.
1; Cells; 5 uL; white, solid bottom 1536-well Greiner assay plate.
2; Compounds; 23 nL; Kalypsis pin tool (Wako USA) equipped with a 1536-well pin head to transfer to the assay plates.
3; Incubation; 48 hours; 37C incubation.
4; Reagent;5uL; CellTiter Glo (Promega).
5; Detector; 425V; Luminescence; Viewlux PerkinElmer.
NOTES (numbers refer to Sequence numbers above)
1. The cell-based screening methods employed in this study were like those previously published. Briefly, the corresponding myeloma cell lines were screened in 1,536-well plates with 500 cells, 5-uL per well for inhibition of cell viability (assessed by measuring ATP levels with CellTiterGlo).
2. NCATS MIPE 4.0 library of approved and investigational drugs were added using the Kalypsis pin tool. Wells treated with DMSO only for 100% viability and media only wells for 0% viability were used as controls.
3. The assay plates were covered and incubated for 48 hours in a 37C, 5% CO2 incubator with controlled humidity.
4. After 48 hours, CellTilter-GloTM luminescent substrate mix (Promega) reagent was added to the assay plate and plates we incubated for 5 min at room temperature.
5. Signal was measured as median relative luminescence units on a ViewLux (PerkinElmer) multiplate reader.
[1] Heske CM, Davis MI, Baumgart JT, Wilson K, Gormally MV, Chen L, Zhang X, Ceribelli M, Duveau DY, Guha R, Ferrer M, Arnaldez FI, Ji J, Tran HL, Zhang Y, Mendoza A, Helman LJ, Thomas CJ. Matrix Screen Identifies Synergistic Combination of PARP Inhibitors and Nicotinamide Phosphoribosyltransferase (NAMPT) Inhibitors in Ewing Sarcoma. Clin Cancer Res. 2017 Dec 1;23(23):7301-7311. doi: 10.1158/1078-0432.CCR-17-1121. Epub 2017 Sep 12. PMID: 28899971; PMCID: PMC6636827.
On the technique in general: Cellular ATP, detected with luciferase, serves as a proxy for viable cell number.
With `C[C@]12CC[C@@H]3c4ccc(OC(=O)N(CCCl)CCCl)cc4CC[C@H]3[C@@H]1CC[C@@H]2OP(=O)(O)O`, the call was inactive.

With `CC(C)c1cccc(C(C)C)c1O`, the result was inactive.

As to `CN1C(=O)CCS(=O)(=O)C1c1ccc(Cl)cc1` (stereo unspecified), the outcome was inactive.

On to `COc1cc(OC)c(OC)cc1C=O`, for which the compound was called inactive.

Consider `CC(NC(C)(C)C)C(=O)c1cccc(Cl)c1` (stereo unspecified), for which the compound was called inactive.

For the compound `CC(C)C[C@H](CN)CC(=O)O`, the compound was called inactive.

With `O=P1(N(CCCl)CCCl)NCCCO1` (stereo unspecified), the outcome was inactive.

In the case of `CCC1(c2ccc(N)cc2)CCC(=O)NC1=O` (stereo unspecified), the call was inactive.

With `O=C(O)CCCc1ccc(N(CCCl)CCCl)cc1`, the call was inactive.

Regarding `C[C@]12CC[C@H]3[C@@H](CC[C@@]45O[C@H]4C(O)=C(C#N)C[C@]35C)[C@H]1CC[C@H]2O`, the call was inactive.

Regarding `CN1C(=O)COc2c(C(=O)NC3CN4CCC3CC4)cc(Cl)cc21` (stereo unspecified), the call was inactive.
